We go through ten compounds from PubChem BioAssay.

Structures are written as SMILES. The source made the active and inactive calls.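 How the source made its calls, unless noted: active means inhibition above 20% together with a positive visual image hit; inconclusive means visual image hit but inhibition not above 20%; inactive means no visual image hit.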

Assay [1] in a line: inhibitors of TNFa-induced NFkB p65 translocation, primary screen, imaging, HUVEC, MLSMR starter and 10KST1 sets (AID 438).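 Further: compound added about 3h40 before a 20 min TNFalpha stimulation.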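 On inhibition: signal is the nuclear over cytoplasmic p65 intensity ratio per well.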 As to conditions: HUVEC TNFa-induced p65 nuclear translocation; cell count: measured here: nuclei count (cytotoxicity indicator), at 2.08 µM; inhibition: at 2 µM, stronger effect = higher value, 0% TNFa-plus-vehicle, 100% no-TNFa wells.
Assay [2] in a line: inhibitors of mutant huntingtin aggregation, primary screen, imaging, exon1htt(103Q)mCFP cells, high-content imaging (AID 483;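 active means visual image review flags a hit and inhibition of aggregation exceeds 20%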;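 further: compound exposure lasted 3 days before fixation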;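 on nuclei count: percent of the per-plate median nuclei count of sample wells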). As to conditions: exon1htt(103Q)mCFP cell line, aggregate imaging, at 2 µM; inhibition of aggregation: stronger effect = higher value; nuclei count: measured here: cell count, toxicity.
A short description of assay [3]: inhibitors of E-selectin induction by TNFa, primary screen, imaging, HUVEC, immunofluorescence, MLSMR starter and 10KST1 sets (AID 487;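 active means visually confirmed hit in the image check and inhibition above 20%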;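 on inhibition: signal is fraction of cell area covered by stained E-selectin grains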;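 on nuclei count: 100% = median nuclei count of all wells on the same plate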). As to conditions: HUVEC TNFalpha-induced E-selectin immunofluorescence imaging, at 2 µM; inhibition: stronger effect = higher value; nuclei count: measured here: cell number, toxicity.
For assay [4], the target named is Voltage-gated potassium channel subunit beta-2 (Rattus norvegicus) (UniProt P62483). In words: KvBeta enzyme negative modulators, primary screen, biochemical, NADPH fluorescence (AID 622;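 active means fluorescence slope higher than the sample average by over 3 SD, cut at about -0.22 in these data, passing the limit was not always enough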;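 further: slope of raw intensity against log time taken from 70 to 1610 s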). As to conditions: recombinant KvBeta, 4-cyanobenzaldehyde reduction, at 10 µM, stronger effect = higher value.
Sequence of Voltage-gated potassium channel subunit beta-2 (Rattus norvegicus) (P62483 whole entry, looked up): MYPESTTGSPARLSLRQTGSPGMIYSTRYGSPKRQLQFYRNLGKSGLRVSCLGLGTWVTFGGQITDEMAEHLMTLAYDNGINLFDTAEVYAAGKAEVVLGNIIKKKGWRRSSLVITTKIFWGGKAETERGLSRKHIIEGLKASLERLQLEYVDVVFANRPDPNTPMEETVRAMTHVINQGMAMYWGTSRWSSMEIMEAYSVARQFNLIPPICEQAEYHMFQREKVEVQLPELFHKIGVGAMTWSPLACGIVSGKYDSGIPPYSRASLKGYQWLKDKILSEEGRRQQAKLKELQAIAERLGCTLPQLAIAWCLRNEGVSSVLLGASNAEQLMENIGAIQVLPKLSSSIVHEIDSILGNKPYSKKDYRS
The target is the same in assay [5]. The experiment in a line: KvBeta positive modulators, primary screen, biochemical, NADPH fluorescence (AID 623;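 active means NADPH fluorescence slope more negative than the mean of all samples by about 3 SD, 99.7% confidence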;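 further: fluorescence intensity change per second fitted from 20 to 320 s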). As to conditions: Recombinant KvBeta, NADPH fluorescence decrease slope, 10 min; at 10 µM; stronger effect = lower value.
The target of assay [6] is Alpha-2C adrenergic receptor (Homo sapiens) (UniProt P18825). The experiment in a line: modulators of alpha2C/GIRK thallium flux, primary screen, cell-based, HEK293 alpha2C/GIRK1/2 (AID 624;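 active means fluorescence slope after compound addition differing from the mean of all screened samples at 99.7% confidence, in either direction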;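 further: slope of fluorescence ratio to pre-addition baseline per second over 15 to 24 s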). As to conditions: thallium flux BTC fluorescence, at 10 µM, actives lie on both sides.
Sequence of Alpha-2C adrenergic receptor (Homo sapiens) (P18825 whole entry, looked up): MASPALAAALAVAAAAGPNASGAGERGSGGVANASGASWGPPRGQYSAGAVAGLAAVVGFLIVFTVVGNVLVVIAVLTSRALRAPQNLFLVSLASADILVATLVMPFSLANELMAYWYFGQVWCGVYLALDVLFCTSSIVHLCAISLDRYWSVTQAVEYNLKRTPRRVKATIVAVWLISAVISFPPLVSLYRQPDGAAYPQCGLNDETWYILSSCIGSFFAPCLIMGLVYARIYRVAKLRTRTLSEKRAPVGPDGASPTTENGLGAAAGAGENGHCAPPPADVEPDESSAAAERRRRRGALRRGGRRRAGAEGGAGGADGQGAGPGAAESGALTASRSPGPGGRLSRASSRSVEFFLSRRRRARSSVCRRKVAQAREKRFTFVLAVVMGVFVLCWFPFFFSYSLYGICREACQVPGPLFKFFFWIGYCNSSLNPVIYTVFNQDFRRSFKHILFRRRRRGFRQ
Assay [7] is described as follows: inhibitors of Sendai virus-induced IRF3 signaling, primary screen, TLR/RLR signaling modifier project, cell-based, Sendai virus stimulus, luciferase, 10K MLSCN set (AID 602276;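 active means inhibition at or above 50% at 10 µM; inactive means inhibition below 50%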;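 further: firefly luciferase from ISG56 promoter only with Renilla not read in this screen; 0% = Sendai virus plus DMSO and 100% = medium plus DMSO without virus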). As to conditions: HEK293 RL24 IRF3 luciferase reporter, at 10 µM, stronger effect = higher value.
Assay [8] in a line: inhibitors of poly I:C-induced TLR3 signaling, primary screen, cell-based, poly I:C stimulus, luciferase, 10K MLSCN set (AID 602277;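 active means inhibition of the reporter signal at or above 50%; inactive means inhibition below 50%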). As to conditions: HEK293-TLR3 RL24 IRF3 luciferase reporter, at 10 µM, stronger effect = higher value. For orientation: Reporter assays use an easily measured gene product as a stand-in for the process of interest.

Consider `O=C(O)C1C2C=CC(C3CC23)C1C(=O)NCCc1ccccc1` (stereo not given), for which, in assay [1], the cell count came out at 494. The inhibition – broadly, the change of the read-out against control, counted positive when it falls – was -7.5% (inactive) in assay [1], -50% (inactive) in assay [3], -3.61% (inactive) in assay [7] and 11.6% (inactive) in assay [8]. Also, the inhibition of aggregation in assay [2] was 19.2% (inactive). Also, the nuclei count came to 54% in assay [2] and 104% in assay [3]. In addition, the fluorescence slope in assay [4] was -0.467 (inactive). Also, the NADPH fluorescence slope in assay [5] is -3.5e-05 (inactive). Further, the slope in assay [6] was 0.00628 (inactive).
Regarding `CCCC(NC(=O)c1ccccc1)c1nc2ccccc2n1Cc1ccc(C(=O)OC)o1` (stereo not given), in assay [1], the cell count came to 722. Further, the inhibition was 5.5% (inactive) in assay [1], -91.8% (inactive) in assay [3], 0.936% (inactive) in assay [7] and 16.6% (inactive) in assay [8]. In addition, in assay [2], the inhibition of aggregation is 7.1% (inactive). For the same compound, the nuclei count in assay [2] was 105%; in assay [3], 119%. Further, the fluorescence slope in assay [4] is -0.372 (inactive). In addition, in assay [5], the NADPH fluorescence slope was -3.2e-06 (inactive). In addition, the slope in assay [6] is 0.00315 (inactive).
Take `Nc1cc(N)cc(-c2nc3ccccc3o2)c1`: in assay [1], the cell count turned out to be 595. Further, the inhibition in assay [1] is -1.3% (inactive); in assay [3] it was -53.9% (inactive); in assay [7] it was -12.2% (inactive); in assay [8] it was -26% (inactive). Moreover, the inhibition of aggregation in assay [2] was -3.7% (inactive). Also, the results for the nuclei count in assay [2] and in assay [3] were 109% and 116%, respectively. In addition, the fluorescence slope in assay [4] is -0.56 (inactive). Besides, the NADPH fluorescence slope in assay [5] was -4.4e-05 (inactive). In assay [6], the slope was 0.00618 (inactive).
For the compound `CC1CCCc2sc3nc(NCc4ccco4)n4ncnc4c3c21` (stereo not given), the cell count in assay [1] stood at 335. Further, the inhibition in assay [1] was 7.7% (inactive); in assay [3] it was 5.2% (inactive); in assay [7], 2.57% (inactive); in assay [8] it was -0.465% (inactive). In assay [2], the inhibition of aggregation is 8.4% (inactive). Further, the nuclei count is 17.7% in assay [2] and 112% in assay [3]. For the same compound, the fluorescence slope in assay [4] is -0.514 (inactive). In addition, the NADPH fluorescence slope in assay [5] was -9.2e-06 (inactive). Further, the slope in assay [6] was 0.00555 (inactive).
Regarding `CCOC(=O)C1CN(S(=O)(=O)c2ccc(C)cc2)CCN1S(=O)(=O)c1ccc(C)cc1` (stereo not given), in assay [1], the cell count was 339. Also, the inhibition in assay [1] was 3.3% (inactive); in assay [3], -114% (inactive); in assay [7] it was 8.55% (inactive); in assay [8], 11% (inactive). In addition, the inhibition of aggregation in assay [2] was -36.8% (inactive). The results for the nuclei count in assay [2] and in assay [3] were 117% and 122%, respectively. Further, the fluorescence slope in assay [4] was -0.591 (inactive). Moreover, in assay [5], the NADPH fluorescence slope was 3.6e-05 (inactive). Also, in assay [6], the slope is 0.00631 (inactive).
Take `O=C(Nc1ccc(Cl)cc1C(=O)O)c1ccc2c(c1)C(=O)N(Cc1ccco1)C2=O`: the cell count in assay [1] was 366. Besides, the inhibition in assay [1] is 0.3% (inactive); in assay [3], -34.4% (inactive); in assay [7], 23.5% (inactive); in assay [8], 28.2% (inactive). Further, the inhibition of aggregation in assay [2] was -2.8% (inactive). Besides, the figures for the nuclei count in assay [2] and in assay [3] were 105% and 119%, respectively. Also, the fluorescence slope in assay [4] was -0.493 (inactive). The NADPH fluorescence slope in assay [5] is -4.3e-05 (inactive). For the same compound, the slope in assay [6] was 0.00498 (inactive).
For `CCOc1ccc(NC(=O)C2CC(=O)N(C(C)C)C2)cc1` (stereo not given), the cell count in assay [1] stood at 346. For the same compound, the inhibition in assay [1] was -0.5% (inactive); in assay [3] it was -32.2% (inactive); in assay [7] it was 11% (inactive); in assay [8] it was 12.4% (inactive). In addition, the inhibition of aggregation in assay [2] was 11.8% (inactive). Also, the values for the nuclei count in assay [2] and in assay [3] were 91.8% and 96.8%, respectively. For the same compound, the fluorescence slope in assay [4] is -0.623 (inactive). In addition, the NADPH fluorescence slope in assay [5] was 4.4e-05 (inactive). For the same compound, in assay [6], the slope was 0.00445 (inactive).
For `CC1CCN(CCc2nc3cc(NS(=O)(=O)c4ccc(F)cc4)ccc3n2C)CC1`, in assay [1], the cell count amounted to 392. Besides, the inhibition in assay [1] was 6.1% (inactive); in assay [3], -31.1% (inactive); in assay [7], 5.27% (inactive); in assay [8], 16% (inactive). In assay [2], the inhibition of aggregation was 13.2% (inactive). For the same compound, the nuclei count in assay [2] worked out at 97.6%; in assay [3] it was 106%. For the same compound, the fluorescence slope in assay [4] was -0.5 (inactive). For the same compound, the NADPH fluorescence slope in assay [5] is -3.1e-05 (inactive). Moreover, the slope in assay [6] is 0.00517 (inactive).
`CC1CCN(C(=O)CCNS(=O)(=O)c2ccccc2)CC1`: the cell count in assay [1] worked out at 709. The inhibition in assay [1] is 0.4% (inactive); in assay [3] it was -149% (inactive); in assay [7], -23.4% (inactive); in assay [8], -31.3% (inactive). Besides, the inhibition of aggregation in assay [2] was -20.3% (inactive). The nuclei count stood at 101% in assay [2] and 142% in assay [3]. Besides, the fluorescence slope in assay [4] was -0.605 (inactive). For the same compound, in assay [5], the NADPH fluorescence slope is -2.3e-07 (inactive). Moreover, the slope in assay [6] was 0.00564 (inactive).
Regarding `Cc1cc(C)n(S(=O)(=O)c2cc(C(=O)O)c(Cl)cc2Cl)n1`, the cell count in assay [1] came out at 432. In addition, the inhibition is -0.5% (inactive) in assay [1], -83.9% (inactive) in assay [3], 13.3% (inactive) in assay [7] and 10.3% (inactive) in assay [8]. For the same compound, in assay [2], the inhibition of aggregation was -10.2% (inactive). The nuclei count in assay [2] was determined as 110%; in assay [3] it was 98.4%. Also, in assay [4], the fluorescence slope is -0.387 (inactive). For the same compound, the NADPH fluorescence slope in assay [5] was 4.4e-06 (inactive). Further, the slope in assay [6] was 0.00497 (inactive).
